# Bioassay records deposited in PubChem by National Center for Advancing Translational Sciences (NCATS).
# SMN2 splice enh – qHTS Assay for Enhancers of SMN2 Splice Variant Expression; HEK293 SMN2-luciferase splicing reporter, luminescence, 30-36 h; Potency, µM (top dose mostly 46.1 µM), for inactives: top-dose activity change, positive = activation, most hits filed as activators; 210,000 tested, 2.8% active; AID 1458, 2008; note: % of control where 0% means no effect; nearly all actives have a fitted effect of over 55% in size
#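 HEK293 cells carry an SMN2 […]–luciferase reporter in which exon 7 inclusion puts luciferase in frame. Cells were plated 10-12 h before compound addition, then incubated 30-36 h at 37C. ONE-Glo luminescence was read; sodium butyrate at 4.5 mM final served as control.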
# NPC1 promoter act – qHTS Assay for NPC1 Promoter Activators. Huh7 NPC1 promoter luciferase reporter, 24 h. Potency, µM (doses to about 9.22 µM), for the others: at the top dose activation, hits mostly activators. 320,000 tested, 2.4% active. AID 485313, 2010; note: % of control where 0% means no effect; nearly all actives have a fitted effect of over 60% in size
#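 Readout is luciferase luminescence, reflecting NPC1 promoter activation in stably transfected Huh7 cells after 24 h compound exposure at 37 °C in reduced-serum medium with 10% FBS.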
# FLuc counter – qHTS profiling assay for firefly luciferase inhibitor/activator using purifed enzyme and Km concentrations of substrates (counterscreen for miR-21 project); purified FLuc, Km substrates, luminescence inhibition; Potency, µM (titrated, usually from 57.5 µM), inactives show at the highest dose activity change, negative = inhibition, actives largely listed as inhibitors; 360,000 tested, 6.9% active;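 note: plate controls were vehicle for no effect and reference inhibitor for full effect; nearly all actives have a fitted effect of over 55% in size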
# Target sequence (P08659 whole entry, looked up): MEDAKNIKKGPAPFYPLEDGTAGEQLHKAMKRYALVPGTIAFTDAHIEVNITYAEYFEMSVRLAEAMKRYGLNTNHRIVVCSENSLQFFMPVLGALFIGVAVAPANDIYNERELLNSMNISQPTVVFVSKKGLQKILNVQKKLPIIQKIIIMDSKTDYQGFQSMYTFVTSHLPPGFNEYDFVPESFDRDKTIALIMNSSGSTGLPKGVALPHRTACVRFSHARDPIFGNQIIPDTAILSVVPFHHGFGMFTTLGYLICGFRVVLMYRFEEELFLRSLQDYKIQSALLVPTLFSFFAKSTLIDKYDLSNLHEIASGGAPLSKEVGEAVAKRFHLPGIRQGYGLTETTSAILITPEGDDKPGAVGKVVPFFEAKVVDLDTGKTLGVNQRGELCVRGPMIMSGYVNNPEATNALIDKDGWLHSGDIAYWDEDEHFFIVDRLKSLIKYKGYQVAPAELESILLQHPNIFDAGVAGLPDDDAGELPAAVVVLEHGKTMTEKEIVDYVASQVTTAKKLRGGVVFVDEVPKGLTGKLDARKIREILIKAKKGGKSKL
#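 Purified P. pyralis luciferase, 10 nM final, with Km-level 10 uM D-luciferin and 10 uM ATP in 50 mM Tris acetate pH 7.5, 10 mM Mg acetate, 0.01% Tween-20, 0.05% BSA; 6-point qHTS titration about 60 µM downward; luminescence read.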
# ELG1 genotoxic – qHTS screen for small molecules that induce genotoxicity in human embryonic kidney (HEK293T) cells expressing luciferase-tagged ELG1. AID 504466, 2011. HEK293T ELG1-luciferase reporter, luminescence, 16 h. Potency, µM (doses to about 46 µM), without a hit: at the top dose activity change, positive = activation, hits mostly activators. 330,000 tested, 1.3% active; note: % of control where 0% means no effect; nearly all actives have a fitted effect of over 60% in size
#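 Luminescence read-out: rising ELG1-luciferase signal, reflecting elevated ELG1 protein under genetic stress, flags genotoxic compounds. Cells were treated for 16 hr at 37 °C before ONE-Glo detection.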
# Rab9 prom act – qHTS Assay for Rab9 Promoter Activators | Huh7 Rab9 promoter-luciferase reporter, luminescence, 24 h | Potency, µM (highest dose often 9.22 µM), inactives show at the top dose activation, negative = inhibition, hits mostly activators | 320,000 tested, 2.8% active; note: % of control where 0% means no effect; nearly all actives have a fitted effect of over 60% in size
#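 Huh7 reporter line, Rab9 promoter upstream of luciferase. Compound exposure 24 h at 37 °C in reduced-serum medium with 10% FBS. Read-out: luminescence.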
# Starred values were filed as active, the others as inactive; ? = inconclusive; nt = not tested or not shown; [ ] = dose if it differs, or a comment. Sampled rows, rich in hits. Any-hit rate of the full collection: about 7.4%. Calls come from the whole dose curve; as a rule, active = well fitted curve in the direction sought with a large enough effect; inconclusive = small, poorly fitted or top-dose-only effect, or another doubt; inactive = no such curve, though single readings can be large; an effect the other way counts as inactive or inconclusive. Potency is the fitted concentration of half-maximal effect.
SMILES,SMN2 splice enh,NPC1 promoter act,FLuc counter,ELG1 genotoxic,Rab9 prom act
O=C(O)c1ccc(-c2ccc(Cl)cc2Cl)o1,-7%,1%,?,12%,18%
COc1ccc(-n2cc(-c3ccc(Cl)cc3)[nH]c2=S)cc1,nt,28%,-12%,6%,1.3µM*
O=C(CCNc1ccccc1)c1cccc([N+](=O)[O-])c1,nt,1%,-1%,5%,4%
CC(C)(C)c1ccc(/C=C2/SC(N3CCCC3)=NC2=O)cc1,nt,-3%,12µM*,3%,11%
Cc1cc(C(=O)CSc2nnc(N)s2)c(C)n1Cc1cccs1,-75%,0.56µM*,0.85µM*,0.92µM*,0.28µM*
CC(/C=N\NC(=O)c1ccc(C)nc1)=C\c1ccccc1,7%,3%,8.5µM*,2%,-3%
CCn1nnnc1SCC(=O)c1ccc2c(c1)OCCO2,-4%,?,19µM*,3%,?
CCc1ccc(NC(=S)N2CCCC2)cc1,nt,?,21µM*,18µM*,?
O=C(CNc1ccccc1C(=O)O)c1ccccc1,nt,3%,19µM*,10%,?
FC(F)(F)C1=Nc2cccc3cccc(c23)N1,nt,0%,?,-2%,0%
COc1ccc(NC(=O)COC(=O)CC2CC3CCC2C3)c([N+](=O)[O-])c1 (stereo not drawn),2%,-2%,-19%,0%,-8%
Cc1ccc(NC(=O)Cn2c(=O)n(Cc3nc(C)no3)c(=O)c3cc4c(cc32)OCO4)cc1,nt,nt,0%,nt,nt
O=C(CSc1nnc(-c2ccc(O)cc2)o1)Nc1ccccc1,nt,2.5µM*,?,8.2µM*,2.8µM*
O=C(COC(=O)c1cccc(O)c1)Nc1nnc(-c2ccccc2)o1,nt,0%,-19%,3%,-2%
COC(=O)c1sccc1NC(=O)CC1C(=O)NCCN1C(=O)c1ccc(C)c(C)c1 (stereo not drawn),nt,1%,5%,0%,-5%
CC1CCCN(S(=O)(=O)c2ccc3c(c2)CCN3C(=O)CCC(=O)O)C1 (stereo not drawn),-9%,nt,5%,nt,nt
Cn1c(NC(=O)c2cccc(Cn3cc(Cl)cn3)c2)nc2ccccc21,13µM*,2.2µM*,19µM*,10µM*,2.2µM*
CCOC(=O)N1CCN(C(=O)c2cc(COc3ccc(Cl)cc3OC)on2)CC1,nt,12%,-6%,-4%,1%
Cc1ccc(-n2nc(C)c3c(C)cc(=O)n(CC(=O)Nc4cccc(C)c4C)c32)cc1,nt,nt,-3%,nt,nt
Cc1cc2c(s1)c(C=O)c(C(=O)NCc1ccccc1F)n2C,nt,-5%,-7%,nt,-2%
CSc1nc(-c2ccc(Cl)cc2)nn1S(=O)(=O)c1ccccc1,13µM*,?,13µM*,18%,?
Cn1c(-c2ccc(F)cc2)cnc1SCC(=O)N1CCCCC1,8.9µM*,0.56µM*,2.7µM*,2.6µM*,0.5µM*
CCn1nc(NC(=O)c2ccncc2)c2cc3ccc(C)cc3nc21,-13%,4%,15µM*,-2%,-2%
CC(=O)N(C)c1ccc(NC(=S)NC(=O)/C=C/c2ccco2)cc1,nt,1%,?,1%[9.26 µM],-1%
O=C(COc1ccc(Cl)cc1Br)NC(=O)NC1CCCC1,nt,3.5µM*,6µM*,?,3.2µM*
SMILES,SMN2 splice enh,NPC1 promoter act,FLuc counter,ELG1 genotoxic,Rab9 prom act
COCCN(Cc1nc(-c2ccc(-c3ccccc3)cc2)oc1C)C(C)C,nt,-20%,9.5µM*,0.92µM*,?
Cc1ccc(OCC(=O)N2c3ccccc3CC2C)c([N+](=O)[O-])n1 (stereo not drawn),-3%,-4%,-3%,0%,0%
CCN1CCN(c2nc(N)c([N+](=O)[O-])c(Nc3ccc(C)c(C)c3)n2)CC1,-14%,-3%,-1%,1%,1%
COc1ccc(/C=N/NC(=O)c2ccc3nc[nH]c3c2)c(OC)c1OC,nt,-5%,-20%,-4%,-1%
O=c1oc(-c2ccc([N+](=O)[O-])cc2)nc2ccccc12,1%,11%,-10%,11%,13%
O=[N+]([O-])c1ccccc1/C=C/c1ccc2ccccc2n1,nt,3.5µM*,2.1µM*,?,4µM*
